# Measurements taken from PubChem BioAssay AID1159580 (chemical genetic matrix, 2015).
# Among all 5,500 compounds or so, about 2,000 (36%) were called active. Inconclusive results (about 18%) are left out. The list shows a part of the results. A number with no mark means an inactive call. Cut-off read from the data, not from the text of the source: active = normalized growth mostly below about 0.91 (no sharp cut-off); inconclusive = no clear call, values can overlap the other calls; inactive = mostly above about 0.92.
# Test: chemical genetic growth profiling, strain panel (AID 1159580);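 note: tested at 20 µM; growth read once vehicle control cultures reached saturation at 30 °C; 1 = growth at the plate median or of vehicle wells; lower values mean less growth of the strain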
# Conditions: growth OD
smiles,measurement,setting,value
CCCCCCCCCc1ccc(O)cc1,normalized growth,"S. cerevisiae deletion strains, locus YJR075W, strain HOC1, active compounds read low",0.256 (active)
same,normalized growth,"S. cerevisiae deletion strains, locus YKL009W, strain mrt4, active compounds read low",0.616 (active)
same,normalized growth,"S. cerevisiae deletion strains, locus YKL068W, active compounds read low",0.964
same,normalized growth,"S. cerevisiae deletion strains, locus YKL085W, strain MDH1 (second series), active compounds read low",0.311 (active)
same,normalized growth,"S. cerevisiae deletion strains, locus YKL085W, strain MDH1, active compounds read low",0.311 (active)
same,normalized growth,"S. cerevisiae deletion strains, locus YKL160W, strain elf1, active compounds read low",0.0913 (active)
same,normalized growth,"S. cerevisiae deletion strains, locus YKL190W, strain CNB1, active compounds read low",0.139 (active)
same,normalized growth,"S. cerevisiae deletion strains, locus YKR001C, strain vps1, active compounds read low",0.352 (active)
same,normalized growth,"S. cerevisiae deletion strains, locus YKR026C, strain gcn3, active compounds read low",0.0658 (active)
same,normalized growth,"S. cerevisiae deletion strains, locus YKR091W, strain srl3, active compounds read low",0.0785 (active)
same,normalized growth,"S. cerevisiae deletion strains, locus YLL001W, strain dnm1, active compounds read low",0.0778 (active)
same,normalized growth,"S. cerevisiae deletion strains, locus YLL026W, active compounds read low",0.0571 (active)
same,normalized growth,"S. cerevisiae deletion strains, locus YLL041C, strain sdh2, active compounds read low",0.0651 (active)
same,normalized growth,"S. cerevisiae deletion strains, locus YLR027C, strain aat2, active compounds read low",0.0531 (active)
same,normalized growth,"S. cerevisiae deletion strains, locus YLR039C, strain RIC1, active compounds read low",0.106 (active)
same,normalized growth,"S. cerevisiae deletion strains, locus YLR058C, strain SHM2, active compounds read low",0.136 (active)
same,normalized growth,"S. cerevisiae deletion strains, locus YLR102C, strain apc9, active compounds read low",0.901 (active)
same,normalized growth,"S. cerevisiae deletion strains, locus YLR113W, strain HOG1, active compounds read low",0.117 (active)
same,normalized growth,"S. cerevisiae deletion strains, locus YLR221C, strain rsa3, active compounds read low",0.0526 (active)
same,normalized growth,"S. cerevisiae deletion strains, locus YLR258W, strain gsy2, active compounds read low",0.062 (active)
same,normalized growth,"S. cerevisiae deletion strains, locus YLR262C, strain YPT6 (second series), active compounds read low",0.0891 (active)
same,normalized growth,"S. cerevisiae deletion strains, locus YLR262C, strain YPT6, active compounds read low",0.139 (active)
same,normalized growth,"S. cerevisiae deletion strains, locus YLR268W, strain sec22, active compounds read low",0.74 (active)
same,normalized growth,"S. cerevisiae deletion strains, locus YLR320W, strain mms22, active compounds read low",0.071 (active)
same,normalized growth,"S. cerevisiae deletion strains, locus YLR330W, strain CHS5, active compounds read low",0.321 (active)
same,normalized growth,"S. cerevisiae deletion strains, locus YLR342W, strain FKS1 (second series), active compounds read low",0.102 (active)
same,normalized growth,"S. cerevisiae deletion strains, locus YLR342W, strain FKS1, active compounds read low",0.0664 (active)
same,normalized growth,"S. cerevisiae deletion strains, locus YLR357W, strain rsc2, active compounds read low",0.148 (active)
same,normalized growth,"S. cerevisiae deletion strains, locus YLR370C, strain arc18, active compounds read low",0.0667 (active)
same,normalized growth,"S. cerevisiae deletion strains, locus YLR371W, strain rom2, active compounds read low",0.622 (active)
same,normalized growth,"S. cerevisiae deletion strains, locus YLR384C, strain iki3, active compounds read low",0.0786 (active)
same,normalized growth,"S. cerevisiae deletion strains, locus YLR418C, strain cdc73, active compounds read low",0.323 (active)
same,normalized growth,"S. cerevisiae deletion strains, locus YML016C, strain PPZ1, active compounds read low",0.191 (active)
same,normalized growth,"S. cerevisiae deletion strains, locus YML032C, strain rad52, active compounds read low",0.497 (active)
same,normalized growth,"S. cerevisiae deletion strains, locus YML120C, strain ndi1, active compounds read low",0.0538 (active)
same,normalized growth,"S. cerevisiae deletion strains, locus YML124C, strain tub3, active compounds read low",0.908 (active)
same,normalized growth,"S. cerevisiae deletion strains, locus YMR058W, strain fet3, active compounds read low",0.0622 (active)
same,normalized growth,"S. cerevisiae deletion strains, locus YMR078C, strain ctf18, active compounds read low",0.611 (active)
same,normalized growth,"S. cerevisiae deletion strains, locus YMR125W, strain sto1, active compounds read low",0.0742 (active)
same,normalized growth,"S. cerevisiae deletion strains, locus YMR129W, active compounds read low",0.0704 (active)
same,normalized growth,"S. cerevisiae deletion strains, locus YMR205C, strain PFK2, active compounds read low",0.0794 (active)
same,normalized growth,"S. cerevisiae deletion strains, locus YMR223W, strain ubp8, active compounds read low",0.558 (active)
same,normalized growth,"S. cerevisiae deletion strains, locus YMR231W, strain pep5, active compounds read low",0.0903 (active)
same,normalized growth,"S. cerevisiae deletion strains, locus YMR263W, strain SAP30, active compounds read low",0.099 (active)
same,normalized growth,"S. cerevisiae deletion strains, locus YMR307W, strain GAS1, active compounds read low",0.121 (active)
same,normalized growth,"S. cerevisiae deletion strains, locus YNL067W, strain RPL9B, active compounds read low",0.254 (active)
same,normalized growth,"S. cerevisiae deletion strains, locus YNL071W, strain lat1, active compounds read low",0.0615 (active)
same,normalized growth,"S. cerevisiae deletion strains, locus YNL128W, strain TEP1, active compounds read low",0.119 (active)
same,normalized growth,"S. cerevisiae deletion strains, locus YNL153C, strain GIM3, active compounds read low",0.117 (active)
same,normalized growth,"S. cerevisiae deletion strains, locus YNL183C, strain NPR1, active compounds read low",0.00185 (active)
same,normalized growth,"S. cerevisiae deletion strains, locus YNL209W, strain ssb2, active compounds read low",0.0648 (active)
same,normalized growth,"S. cerevisiae deletion strains, locus YNL233W, strain BNI4, active compounds read low",0.0815 (active)
same,normalized growth,"S. cerevisiae deletion strains, locus YNL248C, strain rpa49, active compounds read low",0.076 (active)
same,normalized growth,"S. cerevisiae deletion strains, locus YNL250W, strain rad50, active compounds read low",0.734 (active)
same,normalized growth,"S. cerevisiae deletion strains, locus YNL271C, strain bni1, active compounds read low",0.749 (active)
same,normalized growth,"S. cerevisiae deletion strains, locus YNL298W, strain CLA4, active compounds read low",0.437 (active)
same,normalized growth,"S. cerevisiae deletion strains, locus YNL307C, strain MCK1, active compounds read low",0.292 (active)
same,normalized growth,"S. cerevisiae deletion strains, locus YNL322C, strain KRE1 (second series), active compounds read low",0.11 (active)
same,normalized growth,"S. cerevisiae deletion strains, locus YNL322C, strain KRE1, active compounds read low",0.167 (active)
same,normalized growth,"S. cerevisiae deletion strains, locus YNR049C, strain mso1, active compounds read low",0.0733 (active)
same,normalized growth,"S. cerevisiae deletion strains, locus YNR052C, strain pop2, active compounds read low",0.538 (active)
same,normalized growth,"S. cerevisiae deletion strains, locus YOL006C, strain TOP1, active compounds read low",0.217 (active)
same,normalized growth,"S. cerevisiae deletion strains, locus YOL012C, strain htz1",0.624
same,normalized growth,"S. cerevisiae deletion strains, locus YOL147C, strain pex11, active compounds read low",0.444 (active)
same,normalized growth,"S. cerevisiae deletion strains, locus YOR001W, strain rrp6, active compounds read low",0.0626 (active)
same,normalized growth,"S. cerevisiae deletion strains, locus YOR061W, strain CKA2, active compounds read low",0.102 (active)
same,normalized growth,"S. cerevisiae deletion strains, locus YOR069W, strain VPS5, active compounds read low",0.217 (active)
same,normalized growth,"S. cerevisiae deletion strains, locus YOR070C, strain gyp1, active compounds read low",0.063 (active)
same,normalized growth,"S. cerevisiae deletion strains, locus YOR080W, strain dia2, active compounds read low",0.0669 (active)
same,normalized growth,"S. cerevisiae deletion strains, locus YOR083W, strain WHI5, active compounds read low",0.0608 (active)
same,normalized growth,"S. cerevisiae deletion strains, locus YOR106W, strain vam3, active compounds read low",0.0604 (active)
same,normalized growth,"S. cerevisiae deletion strains, locus YOR136W, strain idh2, active compounds read low",0.758 (active)
same,normalized growth,"S. cerevisiae deletion strains, locus YOR144C, strain elg1, active compounds read low",0.553 (active)
same,normalized growth,"S. cerevisiae deletion strains, locus YOR184W, strain ser1, active compounds read low",0.506 (active)
same,normalized growth,"S. cerevisiae deletion strains, locus YOR231W, strain MKK1, active compounds read low",0.101 (active)
same,normalized growth,"S. cerevisiae deletion strains, locus YOR265W, strain rbl2, active compounds read low",0.0564 (active)
same,normalized growth,"S. cerevisiae deletion strains, locus YOR270C, strain vph1, active compounds read low",0.102 (active)
same,normalized growth,"S. cerevisiae deletion strains, locus YOR290C, strain snf2, active compounds read low",0.0652 (active)
same,normalized growth,"S. cerevisiae deletion strains, locus YOR316C, strain cot1, active compounds read low",0.799 (active)
same,normalized growth,"S. cerevisiae deletion strains, locus YPL051W, strain arl3, active compounds read low",0.0626 (active)
same,normalized growth,"S. cerevisiae deletion strains, locus YPL055C, strain LGE1, active compounds read low",0.1 (active)
same,normalized growth,"S. cerevisiae deletion strains, locus YPL078C, strain atp4, active compounds read low",0.0621 (active)
same,normalized growth,"S. cerevisiae deletion strains, locus YPL106C, strain sse1, active compounds read low",0.0816 (active)
same,normalized growth,"S. cerevisiae deletion strains, locus YPL240C, strain hsp82, active compounds read low",0.0552 (active)
same,normalized growth,"S. cerevisiae deletion strains, locus YPL241C, strain CIN2, active compounds read low",0.219 (active)
same,normalized growth,"S. cerevisiae deletion strains, locus YPL256C, strain CLN2, active compounds read low",0.109 (active)
same,normalized growth,"S. cerevisiae deletion strains, locus YPR119W, strain clb2, active compounds read low",0.67 (active)
same,normalized growth,"S. cerevisiae deletion strains, locus YPR141C, strain kar3, active compounds read low",0.992
same,normalized growth,"S. cerevisiae deletion strains, locus YPR163C, strain tif3, active compounds read low",0.86 (active)
same,normalized growth,"S. cerevisiae deletion strains, locus YPR167C, strain met16, active compounds read low",0.655 (active)
same,normalized growth,"S. cerevisiae deletion strains, strain wtn01, active compounds read low",0.813 (active)
same,normalized growth,"S. cerevisiae strains, strain wild type, active compounds read low",0.112 (active)
